Reference: PubChem BioAssay (NCI)
The panel holds about 83,000 compounds, 20% with a hit somewhere; the sample as a whole holds those more often.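 The test compound was applied at a single concentration to cells in 96-well plates for 48 hours, and percent growth was recorded.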 Unmarked numbers belong to inactive results. Active and inactive are the calls of the source. How the source made its calls: active means growth percent below 10; inactive means the rest.

tested on: NCI-H23 lung; test: NCI-60 one-dose screen, 48 h (100 = growth as untreated, 0 = no growth, -100 = all killed); details: 10 µM unless noted

Row | SMILES | growth
1 | CC1(C)CC[C@]2(C(=O)O)CC[C@]3(C)C(=CCC4[C@@]5(C)C[C@@H](O)[C@@H]6OC(c7ccccc7O)OC[C@@]6(C)C5CC[C@]43C)C2C1 (stereo partly drawn) | 58.2%
2 | CN(c1ccc(Br)cc1)S(=O)(=O)c1ccc(-c2cnc(C3CC3)o2)cc1 | 20%
3 | CN1CCN(c2nc(-c3csc(-c4ccncc4)n3)cc3ccccc23)CC1 | 71.8%
4 | O=C(O)c1ccc(-n2cc(CNc3ccc(F)cc3)c(-c3ccc(C(F)(F)F)cc3)n2)cc1 | 93.3%
5 | CSc1nccc(-c2c(-c3ccc(F)c(OCc4ccc(F)cc4)c3)nc3sccn23)n1 | 60.2%
6 | O=C(COc1ccc(C2SCC(=O)N2c2ccccc2)cc1)c1ccccc1 (stereo not drawn) | 94%
7 | O=C(O)CNS(=O)(=O)c1ccc(Oc2ccc(S(=O)(=O)NCC(=O)O)cc2)cc1 | 101%
8 | Cn1nc(Nc2ccccc2)c(C(=O)NN)c1N | 100%
9 | COc1cc(/C=N/n2cnc3oc(-c4ccccc4)cc3c2=N)cc(CN2CCN(C)CC2)c1O | 104%
10 | CC(C)SC1=NC(=C(C(=N1)NC2=ClC=CC=C2)C#N)C3=CC=CC=C3 | 37.7%
11 | NS(=O)(=O)c1ccc(Nc2nc(N/N=C/c3ccc(F)cc3)nc(Nc3ccccc3)n2)cc1 | 54.2%
12 | C#C[C@]1(O)CC[C@H]2[C@@H]3CC=C4c5sc(Nc6cccc(C)n6)nc5CC[C@]4(C)[C@H]3CC[C@@]21C | 36.3%
13 | CNC(=O)c1cc(Oc2ccc3nc(NC(=O)c4cc(C)cc(C)c4)sc3c2)ccn1 | 97.2%
14 | C=C(C)[C@@H]1CC[C@]2(COS(C)(=O)=O)CC[C@]3(C)[C@H](CC[C@@H]4[C@@]5(C)CCCNC(C)(C)[C@@H]5CC[C@]43C)[C@@H]12 | 82%
15 | CC(C)=CCc1c2c(c(O)c3c1O[C@]14C(=C[C@@H]5C[C@H]1C(C)(C)O[C@@]4(C/C=C(/C)C(=O)O)C5=O)C3=O)CC(O)C(C)(C)O2 (stereo partly drawn) | -60.3% (active)
16 | O=C(Cn1cc(CN2C(=O)c3ccc([N+](=O)[O-])cc3C2=O)nn1)Nc1ccccc1Br | 98.1%
17 | COc1cc(-c2nc(SCc3ccc(C)cc3)[nH]c(=O)c2C#N)ccc1OCc1ccccc1 | 106%
18 | CC(C)N=C(N/C(N)=N/c1nc2ccccc2s1)NC(C)C | 47.5%
19 | O=C(Nc1cc(Cl)cc(Cl)c1)Nc1ccc2oc(=O)ccc2c1 | -6.33% (active)

Row | SMILES | growth
20 | CS(=O)(=O)c1nccc(-c2c(-c3ccc(F)c(OCc4ccccc4)c3)nc3sccn23)n1 | 98.4%
21 | COc1ccc(C2C(C#N)=C(N)Oc3c2sc2ccc(C)cc32)cc1 (stereo not drawn) | 43.7%
22 | C#C[C@]1(O)CC[C@H]2[C@@H]3CC=C4c5sc(-c6ccccn6)nc5CC[C@]4(C)[C@H]3CC[C@@]21C | 81.2%
23 | COc1ccc(OC)c([C@H]2c3[nH]c4ccccc4c3C[C@H]3C(=O)N(CCCCCCC(=O)NO)CC(=O)N23)c1 | 100%
24 | Cc1cnc2nc(NN)[nH]n12 | 104%
25 | COc1ccc(-c2nc3cc(Cl)c(Cl)cc3n2CC(=O)N=Nc2c(O)[nH]c3ccc(Br)cc23)cc1 | -21.5% (active)
26 | O=C(NCCCCCCNC(=O)c1c2c(nc3ccccc13)-c1cccnc1SC2)c1c2c(nc3ccccc13)-c1cccnc1SC2 | 63.1%
27 | COc1ccc(-c2ccc3c4c(cccc24)C(=O)N(N2C(=O)c4cccc5cccc(c45)C2=O)C3=O)cc1 | 96.1%
28 | COc1ccc(-c2nc3cc(Cl)c(Cl)cc3n2CC(=O)N=Nc2c(O)[nH]c3ccc(Cl)cc23)cc1 | 21.2%
29 | CCOC(=O)c1c(NCC(=O)Nc2ccc(Br)cc2)sc2c1CCCC2 | 26.3%
30 | CN1C(=O)/C(=C/C=C/c2ccco2)SC1=S | 75.7%
31 | COc1ccc(-c2nnc(SCc3ccc(O)c4ncccc34)o2)cc1 | 38.2%
32 | C#CCOc1ccc(/C=N/Nc2nc(-c3cc4cc(Br)cc(Br)c4oc3=O)cs2)cc1 | 94.6%
33 | CS(=O)c1nccc(-c2c(-c3ccc(F)c(OCCc4ccc(F)cc4)c3)nc3sccn23)n1 (stereo not drawn) | 7.95% (active)
34 | O=C1[C@@H]2Cc3c([nH]c4ccccc34)[C@H](c3c(Cl)cccc3Cl)N2C(=O)CN1C1CCN(Cc2c(F)cccc2F)CC1 | 92.9%
35 | NNC(=O)c1sc2nc(-c3cnccn3)cc(-c3cccs3)c2c1N | 98.6%
36 | Cn1cc(-c2nnc(N)nc2-c2cn(C)c3ccc(F)cc23)c2cc(F)ccc21 | 101%
37 | COc1ccccc1/C=C/C=N/NC1=NC2C(S1)N(C)C(=O)N2c1ccccc1 (stereo not drawn) | 30.1%
38 | C[C@H]1[C@H](C)CC[C@]2(COC(=O)c3cccnc3)CC[C@]3(C)C(=CC[C@@H]4[C@@]5(C)CCCNC(C)(C)[C@@H]5CC[C@]43C)[C@H]12 | 70%
